# PubChem BioAssay AID588397 (National Center for Advancing Translational Sciences (NCATS), 2011)
# The whole screen tested about 1,300 compounds, of which about 1,000 (77%) were called active. Another 7% or so got no clear call; they are omitted. Calls come from the whole dose curve; as a rule, active = well fitted inhibition curve with a large enough effect; inconclusive = small, poorly fitted or top-dose-only effect; inactive = no such curve, though single readings can be large or run the other way. The set was probably picked from earlier hits. The list shows a part of the results.
# Test: qHTS of small molecules that selectively kill Giardia lamblia: Hit Validation.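 Note: viability measured as ATP content by luminescence so killing lowers signal; trophozoites exposed to compounds for 48 h anaerobically at 37 °C; nearly all actives have a fitted effect of over 65% in size.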
# Conditions: Giardia lamblia trophozoite viability, dose-response; series mostly up to 38.3 µM; activity change, negative = killing: at the top concentration
# Summary of the method: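 Giardia lamblia trophozoites (100 cells/well) were incubated with compounds for 48 h at 37 deg C under anaerobic conditions. Viability was read as ATP content by one-step luminescence after 15-30 min at room temperature.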
# % is set by controls: 0 for no effect and ±100 for the full control effect; potency is the fitted concentration of half-maximal effect.
Compound,Potency,"activity change, negative = killing"
COC(=O)c1ccc2cc(OC)cc([N+](=O)[O-])c2n1,5.79 µM (active),–
Cc1cc(N)ccc1N=Nc1c(C)n(C)n(-c2ccccc2)c1=O,0.729 µM (active),–
COc1ccccc1S(=O)(=O)Cc1ccc(C(=O)NCC(OC)OC)o1,–,11.7% (inactive)
O=C(Nc1ccc2[nH]ncc2c1)c1ccccc1Cl,5.79 µM (active),–
COc1cccc(/C=C/c2ccc3ccccc3[n+]2C)c1OC,5.79 µM (active),–
COC(=O)[C@]1(Cc2ccccc2)N[C@H](CN(C)C(=O)c2ccccc2)[C@@H]2C(=O)N(C)C(=O)[C@@H]21,–,-1.17% (inactive)
Cc1ccc(OCC(=O)c2cc(C)n(Cc3cccs3)c2C)c([N+](=O)[O-])n1,0.818 µM (active),–
CC(=O)N1CCN(c2ccc(S(C)(=O)=O)cc2[N+](=O)[O-])CC1,1.03 µM (active),–
O=C(NN1C(=O)c2ccccc2NC1c1ccc([N+](=O)[O-])o1)c1ccccc1 (stereo not drawn),1.03 µM (active),–
COc1ccccc1-n1cc2c([N+](=O)[O-])cc([N+](=O)[O-])cc2n1,1.63 µM (active),–
CCn1nnc(NC(=O)c2ccc([N+](=O)[O-])o2)n1,1.45 µM (active),–
COc1ccc(-c2nn(-c3ccccc3)cc2C(=O)N/N=C/c2ccc([N+](=O)[O-])o2)cc1,0.516 µM (active),–
CN(C(=O)c1ccc(F)c(S(=O)(=O)N2CCOCC2)c1)C1CCCCC1,–,9.08% (inactive)
COc1ccc(S(=O)(=O)N2CCN(C(=O)c3ccc([N+](=O)[O-])o3)CC2)cc1,1.3 µM (active),–
O=[n+]1c2c(n([O-])c3cc(Br)ccc31)CCC2,2.31 µM (active),–
COC(=O)[C@@]12CCCCN1[C@H](c1ccc(-c3ccc(C(C)=O)cc3)cc1)[C@@H]1C(=O)N(C)C(=O)[C@@H]12,–,-23.9% (inactive)
COc1cc(CNc2nnnn2C)cc(OC)c1OC,–,7.64% (inactive)
Cc1cc(N/N=C/c2ccc([N+](=O)[O-])o2)nc2ccccc12,1.83 µM (active),–
O=C(O)CCCCCNS(=O)(=O)c1cccc2c1C(=O)c1ccccc1C2=O,3.65 µM (active),–
Brc1ccc(CNc2nc3ccccc3n2CCN2CCCCC2)cc1,0.516 µM (active),–
CC1CC(C)C(=O)C(C(CC2CC(=O)NC(=O)C2)OC(=O)CC(=O)c2ccccc2)C1 (stereo not drawn),0.13 µM (active),–
O=C(COc1cccnc1[N+](=O)[O-])Nc1cc(S(=O)(=O)N2CCCCC2)ccc1Cl,1.45 µM (active),–
CC12CCC(C(=O)Nc3ncc([N+](=O)[O-])s3)(OC1=O)C2(C)C (stereo not drawn),0.206 µM (active),–
NC(=S)NN=C1CCCCCCCC1,23.1 µM (active),–

Compound,Potency,"activity change, negative = killing"
O=C(c1cc(COc2c(F)cccc2F)on1)N1CCc2ccccc2C1,–,-2.25% (inactive)
O=C(Nc1cccc(S(=O)(=O)N2CCCCC2)c1)c1ccc([N+](=O)[O-])o1,0.729 µM (active),–
CCOC(=O)CSc1ccc(C(=O)NCCCN2CCOCC2)cc1[N+](=O)[O-],18.3 µM (active),–
COC(=O)[C@@]1(Cc2ccc(OC)cc2)[C@H]2c3cc(C(=O)N4CCCC4)n(CCn4cc([N+](=O)[O-])nc4C)c3C[C@H]2CN1C(=O)c1ccccc1,0.206 µM (active),–
O=C(CSc1ccsc1[N+](=O)[O-])N1CCN(c2ccccn2)CC1,0.579 µM (active),–
O=[N+]([O-])c1c(C(Cl)Cl)nn(-c2ccccc2)c1N1CCOCC1,1.83 µM (active),–
COc1ccc2nc(N3CCN(C(=O)c4ccc([N+](=O)[O-])o4)CC3)sc2c1,1.83 µM (active),–
O=C(Nc1ccccc1O)c1ccc([N+](=O)[O-])cc1,9.18 µM (active),–
Cc1ccc(-c2csc(NC(=O)c3ccc([N+](=O)[O-])o3)n2)cc1,1.63 µM (active),–
CN(C(=O)CSc1nc2ccc([N+](=O)[O-])cc2s1)C1CCS(=O)(=O)C1 (stereo not drawn),1.45 µM (active),–
O=C(Oc1cccc2c(O)cccc12)c1ccccc1Cl,–,-9.35% (inactive)
Cc1nc2cc(-c3ccc(Cl)cc3)nn2c(NCCN(C)C)c1C,0.918 µM (active),–
O=C(COc1cccnc1[N+](=O)[O-])Nc1ccc2c(c1)CCC2,16.3 µM (active),–
O=C(Nc1ccccc1N1CCOCC1)c1ccc([N+](=O)[O-])o1,1.3 µM (active),–
Cc1ccc(CN=c2c([N+](=O)[O-])nn(-c3cccc(Cl)c3)n2O)cc1,18.3 µM (active),–
CN(C(=O)c1ccc(NC(=O)Cc2ccc(NC(=O)C3CCCN(S(=O)(=O)c4cccc([N+](=O)[O-])c4)C3)cc2)cc1)C1CCCC1 (stereo not drawn),–,1.44% (inactive)
COc1cc(N=Nc2c(C)n(C)n(-c3ccccc3)c2=O)ccc1N,2.31 µM (active),–
CC(=NN1CC(=O)NC1=O)c1ccc([N+](=O)[O-])o1,1.45 µM (active),–
CCCCCCSc1ccc([C@H]2N[C@@](Cc3ccccc3)(C(=O)OC)[C@H]3C(=O)N(C)C(=O)[C@@H]23)cc1,–,-9.35% (inactive)
Cc1ccc(C(=O)c2c3ccc([N+](=O)[O-])cc3[n+]([O-])n2CCCC(N)=O)cc1,3.65 µM (active),–
COc1ccc2c(c1)[n+](=O)c(C(C)=O)c(C)n2[O-],4.1 µM (active),–
N#Cc1c(Nc2ccccc2)[n+]([O-])c2ccc(Cl)cc2[n+]1[O-],1.63 µM (active),–
COc1ccccc1C(=O)C1CCCN(C(=O)c2ccco2)C1 (stereo not drawn),–,29.9% (inactive)
O=C(N/N=C\c1ccc([N+](=O)[O-])s1)C1COc2ccccc2O1 (stereo not drawn),4.1 µM (active),–

Compound,Potency,"activity change, negative = killing"
CCNc1ccc(N=Nc2c(C)n(C)n(-c3ccccc3)c2=O)cc1,0.729 µM (active),–
CNc1nnc(-c2ccc(N(C)C)cc2)s1,3.26 µM (active),–
N#Cc1nc(-c2ccc(OCc3ccccc3)cc2)oc1N1CCC(C(N)=O)CC1,–,1.62% (inactive)
COc1ccc(Cc2noc(CN(C)Cc3ccc(-n4cccn4)cc3)n2)cc1OC,–,-6.65% (inactive)
O=C(Nc1ccc2oc(-c3ccncc3)nc2c1)c1ccc([N+](=O)[O-])o1,0.918 µM (active),–
COc1ccc(-c2nc3c(=O)n(C)c(=O)nc-3n(C)n2)cc1,0.163 µM (active),–
O=C(Nc1ccc(OCC(=O)N2CCOCC2)cc1)c1ccccc1F,7.29 µM (active),–
Cc1ccnn1CC(=O)N/N=C/c1ccc([N+](=O)[O-])s1,3.65 µM (active),–
Cc1ncc([N+](=O)[O-])n1CCOC(=O)Nc1ccc([N+](=O)[O-])cc1,0.146 µM (active),–
CCn1c(C)cc(C(=O)COC(=O)c2ccccc2[N+](=O)[O-])c1C,20.5 µM (active),–
O=C1CC(c2ccc(F)cc2)CC2=C1C(c1ccc([N+](=O)[O-])o1)Nc1ccccc1N2 (stereo not drawn),0.163 µM (active),–
N#C/C(=C(/O)c1ccc([N+](=O)[O-])s1)c1nc2ccccc2[nH]1,2.31 µM (active),–
Cc1cc2nc(-c3ccc[nH]c3=O)[nH]c2cc1C,0.729 µM (active),–
Nc1c(Cl)cc(C2=NCCn3c2c2ccccc2[n+]3[O-])cc1Cl,0.326 µM (active),–
Cc1cc(C)c2sc(NC(=O)c3ccc([N+](=O)[O-])o3)nc2c1,1.16 µM (active),–
O=C(CSc1ccsc1[N+](=O)[O-])NCCc1ccc(Cl)cc1,1.3 µM (active),–
COc1ccc(C(=O)c2c3ccc([N+](=O)[O-])cc3[n+]([O-])n2CCCC(N)=O)cc1,4.1 µM (active),–
S=c1[nH]nc2ccccn12,–,-16.5% (inactive)
Cc1ccc(C2=NCCn3c2c2ccccc2[n+]3[O-])cc1,0.146 µM (active),–
COc1ccc(-n2nc([N+](=O)[O-])c(=NCc3ccc4c(c3)OCO4)n2O)cc1,14.5 µM (active),–
O=[N+]([O-])c1nn(-c2ccccc2)[n+]([O-])c1N1CCN(c2ccccc2F)CC1,1.16 µM (active),–
CCCOc1ccc(CCC(=O)N/N=C/c2ccc([N+](=O)[O-])o2)cc1,0.729 µM (active),–
CC(NC(=O)Cn1cc(Br)c([N+](=O)[O-])n1)c1ccccc1 (stereo not drawn),0.516 µM (active),–
O=C(O)C1CCCN1S(=O)(=O)c1ccc(Br)cc1 (stereo not drawn),–,1.98% (inactive)

Compound,Potency,"activity change, negative = killing"
Cc1ncc([N+](=O)[O-])n1CCOC(=O)Nc1ccc(Cl)c(Cl)c1,0.23 µM (active),–
CSCCC(NC(=O)c1ccco1)C(=O)OCc1cc([N+](=O)[O-])cc2c1OCOC2 (stereo not drawn),4.6 µM (active),–
CC(C)(C)NC(=O)CCN(/N=C/c1ccc([N+](=O)[O-])o1)C1=NS(=O)(=O)c2ccccc21,1.16 µM (active),–
NC(=O)c1ccc(NC(=O)COc2ccc([N+](=O)[O-])cc2Cl)cc1,1.16 µM (active),–
CC(NC(=O)c1ccc(N(C)C)c([N+](=O)[O-])c1)c1ccc(-n2ccnc2)cc1 (stereo not drawn),4.6 µM (active),–
CCOC(=O)C1CCN(C(=O)c2c(C)oc3c2C(=O)c2ccccc2C3=O)CC1,2.05 µM (active),–
Cc1ccc(NC(=O)c2ccc([N+](=O)[O-])o2)cc1S(=O)(=O)N1CCOCC1,0.729 µM (active),–
COc1cc2nc(N3CCN(C)CC3)nc(NC3CC3)c2cc1OC,0.365 µM (active),–
CC(Oc1cccnc1[N+](=O)[O-])C(=O)Nc1ccc(F)cc1 (stereo not drawn),5.16 µM (active),–
Cc1c(Br)c([N+](=O)[O-])nn1C(C)C(=O)Nc1ccc2c(c1)OCO2 (stereo not drawn),1.16 µM (active),–
O=C(C1=C(c2ccccc2)C(=O)c2ccccc2C1=O)c1ccccc1,11.6 µM (active),–
Cn1c(/C(C#N)=C(\O)c2ccc([N+](=O)[O-])s2)nc2ccccc21,1.16 µM (active),–
CC(=O)Nc1nc(-c2cc([N+](=O)[O-])cs2)cs1,1.16 µM (active),–
CCC(=O)N1CCN(c2ccc(NC(=O)c3ccc([N+](=O)[O-])o3)cc2Cl)CC1,0.65 µM (active),–
CN(C)c1ccc(/C=C(/NC(=O)c2ccccc2)C(=O)N/N=C/c2ccc([N+](=O)[O-])c(O)c2)cc1,2.59 µM (active),–
O=C(/C=C/c1ccc([N+](=O)[O-])s1)N1CCCC1,1.83 µM (active),–
CCN(CC)C(=O)CSc1nnc2nnc3cc(Cl)ccc3n12,1.3 µM (active),–
CC(=O)N(/N=C/c1ccc([N+](=O)[O-])o1)c1nc2ccccc2c(=O)n1-c1ccccc1,1.03 µM (active),–
Cc1cc2ccccn2c1C(=O)c1ccc([N+](=O)[O-])cc1[N+](=O)[O-],4.6 µM (active),–
CN=c1c([N+](=O)[O-])nn(-c2ccc3c(c2)OCCO3)n1O,4.1 µM (active),–
CN(C(=O)CSc1nc2ccccc2c(=O)n1-c1ccc(F)cc1)C1CCS(=O)(=O)C1 (stereo not drawn),–,-14.3% (inactive)
